Where only a bound is given, the exact number is not on record here.

The subject of the experiment is Plasmodium falciparum NF54. The experiment can be described thus: growth inhibition relative to untreated control; higher = more inhibition. As to conditions: 1 µM; MM + chorismate end-products (CM screening medium); 72 h. The essentials: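 Ring-stage P. falciparum NF54 parasites at 1% hematocrit and 1% parasitemia were dispensed at 100 μL/well into dark 96-well half-area plates and given a single dose of test compound at 5 μM or 1 μM for 72 h at 37 °C. Incubation took place in minimal RPMI, either alone or supplemented with the chorismate end-products folate (2.2 μM), pABA (7.3 μM), pHBA (7.3 μM), tyrosine (111 μM), phenylalanine (90 μM) and tryptophan. Growth inhibition was determined with SYBR Green relative to untreated wells, using uninfected erythrocytes for background.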
For the molecule `CO/C=C(/C(=O)OC)c1ccccc1Oc1cc(Oc2ccccc2C#N)ncn1`, the growth inhibition came to 96%.

For the molecule `CC1COC(Cn2cncn2)(c2ccc(Oc3ccc(Cl)cc3)cc2Cl)O1` (centres undefined), the growth inhibition stood at 22%.

Turning to `Cc1nn(Cc2ccccc2)c(Cl)c1C(=O)NC1CCCCCC1`, the growth inhibition is 16.8%.

For the molecule `CC1(C)OB(O)c2ccc(C3=NOC(c4cc(Cl)c(F)c(Cl)c4)(C(F)(F)F)C3)cc21` (centres undefined), the growth inhibition worked out at 53.3%.

In the case of `CO[C@@H]1CN(c2ccc(C#CC3(O)CN4CCC3CC4)c(Cc3ccccc3)n2)C[C@H]1O` (some centres undefined), the growth inhibition was 33.3%.

On to `Cc1cc(C2=NOC(c3cc(Cl)c(F)c(Cl)c3)(C(F)(F)F)C2)ccc1C(=O)NCc1ccc2c(c1)C(C)(C)OB2O` (centres undefined), for which the growth inhibition was determined as 19.4%.

For `CO/N=C(\C(=O)OC)c1ccccc1CO/N=C(\C)c1cccc(C(F)(F)F)c1`, the growth inhibition amounted to 98%.

As for `O=C1O[C@@H](CO)CN1c1cc(F)c(C2=CCN(Cc3ccccc3)CC2)c(F)c1`, the growth inhibition amounted to 19.3%.

Take `CC(C)(C)C(O)C(Oc1ccc(-c2ccccc2)cc1)n1cncn1` (centres undefined): the growth inhibition was determined as 46.2%.

Consider `Cc1cccc(C(=O)Nc2ccnc(N(C)C3CCN(CC(C)C)CC3)c2)c1`, for which the growth inhibition is greater than 100%.

Consider `Nc1c2c(nc3sc4c(c13)CCCC4)CCCC2`, for which the growth inhibition came out at 2.72%.

Take `O=C1O[C@@H](COc2ccon2)CN1c1cc(F)c(C2=CCN(Cc3ccccc3)CC2)c(F)c1`: the growth inhibition is 13.6%.

`Cc1nn(C)c(C)c1NS(=O)(=O)c1c(Cl)cc(-c2ccnc(N3CCNCC3)c2)cc1Cl`: the growth inhibition amounted to 55.7%.

Consider `CCc1nn(C)c(C(=O)NCc2ccc(Oc3ccc(C)cc3)cc2)c1Cl`, for which the growth inhibition was less than 0%.

The values are drawn from the supplement of paper PMC6763611.
